# A selection: hits, their analogues and other compounds. The true share with any hit is near 0.86%.
# Tb PGK inh = inhibitors of T. brucei phosphoglycerate kinase. hit rate 0.043% among 380,000. PGK/GAPDH coupled, Kinase-Glo luminescence, 60 min. P07378. Potency, µM (highest dose often 57.5 µM), for inactives: at the top dose activity change, negative = inhibition, hits mostly inhibitors; note: potency is the fitted concentration of half-maximal effect; % is set by controls: 0 for no effect and ±100 for the full control effect; nearly all actives have a fitted effect of over 60% in size
#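 Luminescent ATP detection (Kinase-Glo Plus) follows a 60-minute room-temperature incubation, with wells lacking PGK as controls. Buffer: 100 mM TEA (pH 7.6), 5 mM MgCl2, 0.01% Tween-20. Coupling enzyme GAPDH (100 nM final) supplies unstable 1,3-BPG in-well.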
# BLM inh = Bloom syndrome helicase (human) inhibition; hit rate 0.2% among 350,000; Potency, µM (doses to about 56.1 µM), without a hit: top-dose activity change, negative = inhibition, hits mostly inhibitors; recombinant BLM DNA unwinding, fluorescence dequenching; P54132;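 note: potency is the fitted concentration of half-maximal effect; plate controls were vehicle for no effect and no enzyme for full effect; nearly all actives have a fitted effect of over 35% in size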
# GLS inhibitor = inhibitors of human glutaminase (GLS); AID 624170; hit rate 0.21% among 410,000; GLS enzymatic activity, qHTS titration; Potency, µM (top dose mostly 45.5 µM), without a hit: at the highest dose activity change, negative = inhibition, most hits filed as inhibitors; note: potency is the fitted concentration of half-maximal effect; % is set by controls: 0 for no effect and ±100 for the full control effect
#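 hKGA in 45 mM KH2PO4 pH 8.2, 0.02% Tween-20 with pin-transferred compounds; 1 mM L-glutamine (stock) plus glutamate oxidase/HRP/Amplex Red coupling added. Fluorescence read initially and after 30 min at RT.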
# RECQ1 helicase = blocks DNA unwinding by human RECQ1. RECQ1 DNA unwinding, red fluorescence kinetic read. Potency, µM (highest dose often 57.3 µM), without a hit: at the top dose activity, negative = inhibition, actives largely listed as inhibitors. hit rate 0.54% among 240,000. AID 2549;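 note: potency is the fitted concentration of half-maximal effect; plate controls were vehicle for no effect and no enzyme for full effect; nearly all actives have a fitted effect of over 30% in size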
# Target sequence (P46063 whole entry, looked up): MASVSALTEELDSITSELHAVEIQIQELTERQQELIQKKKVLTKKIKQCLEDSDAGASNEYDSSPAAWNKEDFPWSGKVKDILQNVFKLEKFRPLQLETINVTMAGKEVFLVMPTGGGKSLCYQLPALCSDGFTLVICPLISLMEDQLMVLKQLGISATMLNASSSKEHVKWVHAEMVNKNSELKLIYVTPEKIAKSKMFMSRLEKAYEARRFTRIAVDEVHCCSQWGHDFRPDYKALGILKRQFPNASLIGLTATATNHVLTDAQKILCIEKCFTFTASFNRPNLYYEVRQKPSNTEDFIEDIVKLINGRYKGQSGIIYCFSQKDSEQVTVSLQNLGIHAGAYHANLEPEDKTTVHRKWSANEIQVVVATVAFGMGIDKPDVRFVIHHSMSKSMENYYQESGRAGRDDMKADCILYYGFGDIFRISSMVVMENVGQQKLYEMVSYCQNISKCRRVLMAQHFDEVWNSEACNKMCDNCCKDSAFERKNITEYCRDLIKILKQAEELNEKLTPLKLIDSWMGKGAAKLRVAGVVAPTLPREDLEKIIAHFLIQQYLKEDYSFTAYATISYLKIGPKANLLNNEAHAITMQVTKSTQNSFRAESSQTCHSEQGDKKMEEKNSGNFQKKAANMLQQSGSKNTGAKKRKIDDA
#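 50 nM RECQ1T1 preincubated 15 min with compound in Tris pH 8.0 buffer with MgCl2, DTT, Tween-20 and 2.5 ug/ml poly(dI-dC); started with 200 nM TAMRA/BHQ-2 forked duplex and 2 mM ATP. Unwinding read as fluorescence (525/598 nm), two reads 2 h apart.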
# APEX1 inh = APE1 (human) endonuclease inhibition; P27695; recombinant APE1, TAMRA/BHQ-2 abasic DNA cleavage fluorescence; Potency, µM (doses to about 65.8 µM), without a hit: at the top dose activity change, negative = inhibition, actives largely listed as inhibitors; hit rate 0.35% among 350,000; AID 2517;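 note: potency is the fitted concentration of half-maximal effect; plate controls were vehicle for no effect and reference inhibitor for full effect; nearly all actives have a fitted effect of over 55% in size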
#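 Substrate: short duplex with […] THF abasic site, 5'-TAMRA and 3'-BHQ-2, 50 nM final. APE1 at 0.75 nM, preincubated 15 min RT with compound. Fluorescence increase from first to third read measured activity.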
# FEN1 inh-1 = blocks human flap endonuclease 1. Potency, µM (top dose mostly 114 µM), inactives show top-dose activity change, negative = inhibition, usual class: inhibitors. hit rate 0.35% among 390,000. AID 588795. Recombinant FEN1 flap cleavage, fluorescence, 15 min; note: potency is the fitted concentration of half-maximal effect; % is set by controls: 0 for no effect and ±100 for the full control effect; nearly all actives have a fitted effect of over 65% in size
#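 Recombinant FEN1 (10 nM) was preincubated with pin-transferred compounds for 15 min at room temperature, then flap DNA substrate (50 nM final) was added. Plates were read at 0 and 15 min, and normalized concentration–response data were fitted to a four-parameter Hill equation.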
# FEN1 inh-2 = confirmation of human FEN1 inhibitors; shares compounds with FEN1 inh-1; FEN1 flap cleavage, TAMRA/BHQ2 fluorogenic DNA substrate; Potency, µM, usual class: inhibitors; hit rate 79% among 880; AID 720498; note: potency is the fitted concentration of half-maximal effect; nearly all actives have a fitted effect of over 60% in size
# GLS hit conf = confirmation of human glutaminase inhibitors. shares compounds with GLS inhibitor. biochemical glutaminase enzyme inhibition assay. Potency, µM (doses to about 46.1 µM), for the others: top-dose activity change, negative = inhibition, actives largely listed as inhibitors. 35 tested, under 10 active; calls by dose curve
# GLS HRP counter = counter-screen for glutaminase inhibitors: HRP coupled enzyme inhibition | shares compounds with GLS inhibitor | 35 tested, under 10 active | activity change, negative = inhibition, % at 46.1 µM | HRP/glutamate oxidase coupled Amplex Red fluorescence counterscreen
# GLS HEK tox = HEK-293 cytotoxicity, glutaminase hit confirmation; shares compounds with GLS inhibitor; HEK-293 viability, CellTiter-Glo luminescence, 24 h; activity change, negative = cytotoxicity, % at 46.1 µM; 35 tested, under 10 active; AID 624264
# Active calls of the source: *; i = inactive; ? = inconclusive; nt = no result given. Unless noted, calls come from the whole dose curve; as a rule, active = well fitted curve in the direction sought with a large enough effect; inconclusive = small, poorly fitted or top-dose-only effect, or another doubt; inactive = no such curve, though single readings can be large; an effect the other way counts as inactive or inconclusive.
SMILES,Tb PGK inh,BLM inh,GLS inhibitor,RECQ1 helicase,APEX1 inh,FEN1 inh-1,others
Cc1ccc(Cl)cc1NS(=O)(=O)c1ccc(N2CCCCS2(=O)=O)cc1,3.1%,-3.1%,-13.6%,nt,nt,-11.1%,
Cc1cc(/C=C/c2c(C)cnc3ccccc23)ccc1N(C)C,nt,nt,nt,nt,nt,-2.0%,
O=C(O)c1ccccc1NS(=O)(=O)c1cccc(NS(=O)(=O)c2cc(Br)ccc2Br)c1,-5.7%,nt,?,nt,3.1%,7.4%,GLS hit conf=?;GLS HRP counter=-4.5;GLS HEK tox=-5.7
Cc1ccc2c(C)ccnc2c1,nt,nt,nt,nt,nt,-3.9%,
O=c1cc(-c2ccc(O)cc2)oc2c1ccc1ccccc12,-9.9%,nt,-6.6%,nt,-0.4%,-7.4%,
COc1ccccc1N(C)S(=O)(=O)c1ccc(C(=O)OCC(=O)N(C)c2ccccc2)cc1,0.2%,-3.5%,7.08µM*,-24.9%,3.8%,-21.4%,GLS hit conf=4.5%;GLS HRP counter=4.8;GLS HEK tox=2.3
COc1cc(C=NNc2ccc(S(=O)(=O)Nc3ccccc3C(=O)O)cc2[N+](=O)[O-])ccc1O,-12.1%,nt,-10.0%,nt,?,44.7µM*,FEN1 inh-2=60.1*
c1ccc2nc(-c3cc4ccccc4s3)ccc2c1,nt,nt,nt,nt,nt,-16.9%,
CCCCC/C=C\C\C=C/C=C/C=C/[C@@H](O)[C@@H](O)CCCC(=O)O,nt,3.1%,nt,-1.6%,17.0%,nt,
CN1C(=O)c2cccc3c(S(=O)(=O)Nc4ccc(O)c(C(=O)O)c4)ccc1c23,-7.1%,-3.3%,?,nt,-8.8%,-11.8%,GLS hit conf=?;GLS HRP counter=?;GLS HEK tox=8.9
CCN(CC)CCNC(=O)c1cc2c(=O)n(C)c3ccccc3c2s1,i,81.3%,-4.4%,nt,-25.1%,50.1µM*,FEN1 inh-2=47.8*
Cn1c(O)c(C2=c3ccccc3=NC2=O)[nH]c1=S,-8.6%,0.9%,17.3%,5.5%,-3.0%,-0.3%,
COc1ccc(Cc2nc(C(=O)Nc3ccc(Cl)cc3)cs2)cc1,-4.0%,-7.1%,2.3%,-10.2%,-2.3%,-19.2%,
CCOC(=O)c1sc(=S)n(C)c1NC(=O)c1ccccc1,-0.2%,-2.1%,-4.8%,-4.5%,-3.2%,1.1%,

# Source: PubChem (National Center for Advancing Translational Sciences (NCATS))
